The list is not random: actives were taken first. Their share in the collection is about 2.1%.
FUS yeast rescue – FUS proteinopathy suppression in yeast. S. cerevisiae FUS-expressing, growth rescue, OD600, 24 h. Potency, µM (doses to about 76.6 µM), actives largely listed as activators. 390,000 compounds, 0.24% hits. AID 1347120;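 further: plate controls were DMSO vehicle for no effect and reference control for full effect; nearly all actives have a fitted effect of over 55% in size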
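Absorbance at 600 nm, taken 24hr after compound addition, measured rescue of FUS-yeast growth at 30C. Induction used 2% galactose with seeding at OD 0.005. Controls: CP55940 from 92uM final, DMSO only.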
aSyn rescue – alpha-synuclein toxicity inhibition in yeast | AID 652106 | 370,000 compounds, 0.14% hits | Yeast expressing alpha-synuclein, growth rescue, BacTiter-Glo, 24 h | Potency, µM (titrated, usually from 46.1 µM), for inactives: top-dose growth rescue (activation), hits mostly activators; further: % of control where 0% means no effect; nearly all actives have a fitted effect of over 65% in size
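Screening used galactose-induced yeast with toxic alpha-synuclein levels, exposed to compound for 24 hr at 30 deg C. Cell growth, read with BacTiter-Glo luminescence, gave the measured signal.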
Abeta yeast res – compounds reversing amyloid beta toxicity in yeast | yeast expressing A-beta42, growth rescue, OD600, 48 h; response scale: 0% DMSO, 100% iron-clioquinol control | Potency, µM (titrated, usually from 46.1 µM), usual class: activators | 410,000 compounds, 0.063% hits | AID 1347071; further: nearly all actives have a fitted effect of over 55% in size
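Growth rescue measured by 600 nm absorbance after 48 h yeast culture at 30 C with compound. Values normalized between DMSO and an equimolar ferric chloride plus clioquinol control.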
TDP-43 yeast inh – rescues yeast growth from TDP-43 toxicity | Potency, µM (titrated, usually from 46.1 µM), for inactives: at the top dose growth rescue (activation), hits mostly activators | TDP-43 expressing yeast growth rescue, BacTiter-Glo, 24 h | AID 652104 | 410,000 compounds, 1.8% hits; further: % of control where 0% means no effect; nearly all actives have a fitted effect of over 50% in size
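Luminescence from BacTiter-Glo reports growth of TDP-43-expressing yeast after 24 hr at 30 deg C with compound. Cells were raffinose-pregrown to mid-log, then seeded in galactose medium at OD600=0.02.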
* marks the source's active call; other numbers are inactive results; i = inactive; ? = inconclusive; · = no result given; ! = a repeat was not active; [ ] = remark or other dose. The call rests on the fitted dose curve; in most records, active means well fitted curve in the direction sought with a large enough effect; inconclusive means small, poorly fitted or top-dose-only effect, or another doubt; inactive means no such curve, though single readings can be large; an effect the other way counts as inactive or inconclusive. Potency means the concentration at half of the fitted maximal effect.

SMILES	FUS yeast rescue	aSyn rescue	Abeta yeast res	TDP-43 yeast inh
CCOC(=O)c1ccccc1OC(=O)CS(=O)c1ccccc1[N+](=O)[O-] (stereo not given)	i	3%	i	-16%[9.22 µM]
Cc1occc1C(=O)N1CCN(c2ccc(Cl)cc2)CC1	i	7%	i	10µM*
O=C(NCc1cccc(F)c1)c1ccc(-n2cnc3cccnc32)cc1	i	·	i	0%
O=C(c1ccc2c(c1)N(Cc1ccc(Cl)cc1)C(=O)c1ccccc1S2(=O)=O)N1CCCCCC1	28µM*	·	i	18%
Nc1nc2ccc(Oc3ccccc3)cc2s1	·	-12%	i	11µM*
Clc1ccc(CSc2nccn2Cc2ccccc2)cc1	i	3%	i	16µM*
CC(=O)N1CCCc2cc(S(=O)(=O)N3CCCC(C(=O)N4CCN(c5cc(C)ccc5C)CC4)C3)ccc21 (stereo not given)	13µM*!	7%	i	-8%
Cc1cccc(N2CCN(CCNC(=O)Nc3ccc(Cl)cc3)CC2)c1C	i	·	i	5%
Cc1ccccc1C(=O)NNC(=S)NC(=O)c1cccs1	i	3.5µM*	i	?
COc1ccc(NCc2ccc([N+](=O)[O-])s2)c(OC)c1	·	17%	i	10µM*
COc1ccc(NC(=O)CCn2c(=O)c3cccn3c3ccccc32)cc1	i	-2%	i	5%
COc1ccc(/C=C/c2cnc3ccccc3n2)cc1OC	·	1%	·	·
CCCCN(C)C(=O)c1cc2cc3ccc(OC)cc3nc2s1	i	-25%	i	18µM*
O=C(NCC1COc2ccccc2O1)c1ccc(NC(=O)C(Cl)Cl)cc1 (stereo not given)	i	·	·	·
CCN(CC)c1ccc(NS(=O)(=O)c2cc3[nH]c(=O)c(=O)[nH]c3cc2C)c(C)c1	i	·	i	4%
C=CCn1c(COc2ccc(Cl)cc2)nnc1SCC(=O)c1ccc(-c2ccccc2)cc1	i	·	·	·
Cc1ccc2[nH]c(C(=O)N3CCCC(Nc4ccc(F)cc4)C3)cc2c1 (stereo not given)	?	24%	i	22µM*
Cc1ccc(CNC(=O)C2CCN(S(=O)(=O)c3ccc4c(c3)CCCN4C(=O)C3CCC3)CC2)cc1	i	·	i	3%
COc1ccccc1Nc1nc(-c2cccs2)cs1	i	-17%	i	?
COc1cc(OC)cc(C(=O)NC(=S)NNC(=O)[C@H]2C[C@@H]2c2ccccc2)c1	i	19%	?	23%
Cc1cccc(C)c1NC(=O)CSc1nnc(-c2ccco2)c(-c2ccco2)n1	i	7%	i	22µM*
CN1CCN(c2nc(-c3cccnc3)nc3ccccc23)CC1	i	2%	i	-7%
COc1ccc(-c2ccc(C(=O)NCc3ccncc3)c3occc23)c(C)c1	i	16%	i	15%
Cc1ccc(-c2nc(S(=O)(=O)c3ccc(C)cc3)c(N3CCCCC3)o2)cc1	i	·	i	-14%
CC[n+]1cccc(Br)c1	·	-5%	·	·
SMILES	FUS yeast rescue	aSyn rescue	Abeta yeast res	TDP-43 yeast inh
COc1ccc(-n2nc([N+](=O)[O-])c(=NCCc3ccccc3)n2O)cc1	·	8%	i	13µM*
Oc1ccc(NCc2ccc(OCc3ccccc3)cc2)cc1	?	-26%	i	16µM*
COc1ccc(-c2ccc(C(=O)N3CCN(C)CC3)c3occc23)c(C)c1	i	-1%	i	4%
CCOc1ccccc1NC(=O)c1cccc2ccccc12	i	-1%	i	7.9µM*
O=C(NCc1nc2ccccc2[nH]1)C1=C[C@H](c2ccc(C(F)(F)F)cc2)C[C@H](OCc2ccc(CO)cc2)O1	25µM*	-11%	i	-1%
CCn1cc(C(=O)N2CCN(c3ccccc3F)CC2)c(=O)c2cc(S(=O)(=O)N(C)C3CCCCC3)ccc21	i	·	i	9%
O=C(N/N=C\c1ccc([N+](=O)[O-])s1)C1COc2ccccc2O1 (stereo not given)	i	7%	i	3.5µM*
NC(=S)Nc1cccc(Cl)c1	i	6%	i	-4%
COc1cccc(C(=O)Nc2nc(-c3ccccc3)c(-c3ccccc3)o2)c1	i	?	16µM*	20µM*
CC(C)(C)c1ccc(C(=O)NCC(c2cccnc2)N2CCc3ccccc3C2)cc1 (stereo not given)	i	·	i	22µM*
O=C(OCc1nc2ccsc2c(=O)[nH]1)c1ccc(Cl)s1	i	1%	i	18µM*
CCCCCCOc1ccc(CC(=O)O)cc1	·	-11%	·	·
CN1N/C(=C\c2ccccc2)N=C2C(=O)N(C)C(=O)N=C21	·	-79%	·	·
CCc1sc(C(=O)Nc2nc(C)cs2)cc1C	i	-24%	i	20µM*
COc1ccc(/C=C/C(=O)N2CCC(c3nc4ccccc4o3)CC2)cc1OC	?	·	i	16µM*
C1=Cc2ccccc2/C1=C\c1cc2c3c(c1)CCCN3CCC2	·	-6%	·	·
CC1CC(=O)c2c(cc3c(-c4c(O)cc(O)c5c(O)c6c(cc45)OC(C)CC6=O)c(O)cc(O)c3c2O)O1 (stereo not given)	i	-21%	i	35µM*
COCCNC(=S)NN=C1CCCCC1	i	0%	i	-18%
O=C(Nc1nc(-c2ccccc2)c(-c2ccccc2)o1)c1ccc(F)cc1	i	?	11µM*	?
COc1ccc(-c2csc(C)n2)cc1Br	i	1%	i	11µM*
Cc1nc(Nc2ccc3c(c2)OCCO3)c2c(C)c(C)sc2n1	?	13%	i	11µM*
CCn1c(CCCCc2n[nH]c(=S)n2CC)n[nH]c1=S	i	-1%	i	7%
Cn1c(SCC2CCC2)nnc1-c1ccco1	i	·	·	·
Cc1ccc(-c2c3c(=O)n(C)c(=O)n(C)c3c3c(-c4cccc(C)c4)nc4ccccc4n23)cc1	i	·	i	?
Cc1nc(C(=O)Nc2cc(Cl)ccc2Cl)nn1-c1cc(OC(C)C)c(Cl)cc1Cl	i	5%	i	10%
SMILES	FUS yeast rescue	aSyn rescue	Abeta yeast res	TDP-43 yeast inh
CCOc1ccc(CCNC(c2nnc(-c3ccccc3)o2)c2ccccc2Cl)cc1OCC (stereo not given)	?	·	i	?
Cc1ccc(S(=O)(=O)N(CC(O)Cn2c3ccccc3c3ccccc32)c2cccc(C(=O)NCCO)c2)cc1 (stereo not given)	20µM*	-5%	i	13%
O=C(c1cnccn1)N1CCc2c([nH]c3ccccc23)C1c1cccc(Cl)c1 (stereo not given)	?	?	i	18µM*
CC(=O)Nc1ccc(S(=O)(=O)O)c2cc(S(=O)(=O)O)c(N=Nc3ccc(N=Nc4ccc(S(=O)(=O)O)cc4)c4ccc(S(=O)(=O)O)cc34)c(O)c12	·	-59%	·	·
Cc1cccc(N2CCN(C(=O)C3CCN(S(=O)(=O)c4cccc5cccnc45)CC3)CC2C)c1 (stereo not given)	22µM*	7%	i	11%
O=[N+]([O-])c1cc(-c2nc(-c3ccccc3)no2)ccc1NC1CCCCC1	i	·	i	3%
O=C(c1ccco1)N1CCN(C(=O)c2cc(-c3ccccc3)nc3ccccc23)CC1	i	-2%	i	-3%
CC1(C(=O)NS(=O)(=O)c2cccc(F)c2)CCN1C(=O)c1ccccc1CCc1ccccc1 (stereo not given)	i	-26%	i	?
O=C1c2ccccc2NC(c2ccc(Cl)cc2Cl)N1Cc1ccccc1 (stereo not given)	i	5%	i	13%

Screens deposited in PubChem BioAssay by National Center for Advancing Translational Sciences (NCATS).
